The campaign covered roughly 300,000 compounds. About 37,000 (12%) were called active. The sample holds actives, similar compounds and a random draw of the others, so the mix is not that of the screen. Rule as the data show it: active = max response mostly above about 13% (no sharp cut-off); inactive = mostly below about 14%.

This test is described as follows: Cycloheximide Counterscreen for Small Molecule Inhibitors of Shiga Toxin. Also: read at 38.3 µM for the half of the compounds with a filed dose; 0% is about no effect. Particulars: cell reporter, cycloheximide protein synthesis inhibition counterscreen; hits give high values.
As to `Cc1nc2ccc(NC(=O)N3CCC(c4ccccc4)C3)cc2nc1C` (centres undefined), the max response is -1.48% (inactive).
As for `COc1cccc(NC(=O)CN(C)CC(=O)Nc2ccc3c(c2)CCC3)c1`, the figure is 4.53% (inactive).
With `COc1ccc(-n2cnc3cc(C(=O)NC4CCCC4)ccc32)cc1`, the max response was -1.06% (inactive).
As for `O=C(COC(=O)c1ccco1)NCc1ccc(Cl)cc1`, the figure is 4.34% (inactive); as for `Cc1ccc(C(=O)N2CCCCCC2)cc1Br`, 10.4% (inactive).
As for `COC(=O)C1CCN(CC(N)=O)CC1`, the figure is -5.67% (inactive); as for `Cc1ccc2nc(-c3ccncc3)cc(C(=O)Nc3ccncc3)c2c1`, 6.6% (inactive).
Regarding `Cc1c(CC(=O)NCCCCCC(=O)O)c(=O)oc2cc3occ(-c4ccccc4)c3cc12`, the max response was -1.63% (inactive).
Under `O=C(O)c1ccc(S(=O)(=O)N2CCC(Cc3ccccc3)CC2)cc1` stands -8.01% (inactive).
Turning to `O=C(Nc1cccc2ccccc12)N1CCN(Cc2ccc3c(c2)OCO3)CC1`, the max response was -0.788% (inactive).
Under `Cc1ccc(O)c(NC(=S)NC(=O)COc2ccc(Br)cc2)c1` stands -1.57% (inactive); under `COCCn1c(SCC(=O)Nc2cc(Cl)ccc2OC)nc2c(c1=O)SC(C)C2` (centres undefined), -1.62% (inactive); under `CC(NC(=O)Nc1cccc([N+](=O)[O-])c1)c1ccc2c(c1)OCO2` (centres undefined), -0.734% (inactive).
With `Cc1nc(SCC(=O)Nc2cc(C)on2)c2c(C)c(C)sc2n1`, the max response is -2.36% (inactive).
With `O=C(O)c1ccc(NS(=O)(=O)c2ccc3c(c2)C(=O)c2cc(S(=O)(=O)Nc4ccc(C(=O)O)cc4)ccc2-3)cc1`, the max response was 12.6% (inactive).
Under `Cc1cc(C)nc(NS(=O)(=O)c2ccc(N3C(=O)C4CCCCC4C3=O)cc2)n1` (centres undefined) stands 1.2% (inactive).
Under `O=C(CCc1ccc(S(=O)(=O)NC2CCCCC2)cc1)NCc1ccccc1` stands -1.16% (inactive).
As for `C/C(=N\NC(=O)c1ccc2ccccc2c1)c1cccnc1`, the figure is 34.4% (active); as for `CCOC(=O)c1c(CC(C)C)csc1/N=C/C1=C(O)CCCC1=O`, -1.4% (inactive); as for `C#CC(CCN1CCCCC1)(OC)c1ccccc1` (centres undefined), -1.93% (inactive).
On to `Cc1[nH]c2ccccc2c1C(=O)CSCC(=O)O`, for which the max response was -0.861% (inactive).
In the case of `COCCCNC(NC(=O)c1ccc(OC)cc1)C(Cl)(Cl)Cl` (centres undefined), the max response was -1.44% (inactive).
Turning to `COC(=O)c1sccc1NC(=O)c1ccc(Cl)cc1`, the max response was -0.926% (inactive).
As for `CC(C)(C)NC(=O)c1cccc(NC(=O)Cc2ccc(Br)cc2)c1`, the max response was -3.99% (inactive).
As to `O=C(NCCCCc1ccccc1)C1CC(c2ccc([N+](=O)[O-])cc2)=NO1` (centres undefined), the max response was 1.79% (inactive).
Under `COc1ccc2c(c1)C(SCC(=O)NCc1ccccc1)CC(C)(C)O2` (centres undefined) stands -3.58% (inactive); under `CCOC(=O)c1c(C)[nH]c(C(=O)NCCN2CCOCC2)c1C`, -3.76% (inactive); under `O=C(CN1C(=O)COc2ccccc21)Nc1ccc(F)cc1`, 44.7% (active).
As for `COc1ccc(C(C[N+](=O)[O-])n2nc(C)cc2C)cc1` (centres undefined), the figure is -0.331% (inactive).
As for `CC(=O)N(C)c1ccc(NC(=O)C(F)(F)F)cc1`, the figure is -1.33% (inactive).
In the case of `Cc1ccc2[nH]cc(CCNC(=O)c3ccc([N+](=O)[O-])cc3)c2c1`, the max response is 0.0509% (inactive).
As for `CCNC(=O)c1cnn(-c2ccccc2)c1-c1ccccc1`, the max response is -0.397% (inactive).
For `COc1ccc(C2=NOC(COC(=O)c3ccc4ccccc4n3)C2)cc1` (centres undefined), the max response is 12.5% (inactive).
As for `Cc1cc(=O)oc2c3c(cc(OCC(=O)NCc4ccccn4)c12)OC(C)(C)CC3`, the figure is -2.86% (inactive); as for `O=C1CC(C(F)(F)C(F)(F)C(F)(F)C(F)(F)F)=Nc2ccccc2N1`, 1.33% (inactive).
As for `Cc1noc(C)c1COc1ccc2ccc(=O)oc2c1`, the figure is -2.41% (inactive); as for `COc1ccc(OCCn2ccnc2C)cc1`, -3.23% (inactive).
`COc1ccc(-n2c(SC)nc(O)cc2=O)cc1`: the max response was -4.06% (inactive).
Consider `CCCc1c(C(=O)Nc2ccc(F)cc2)cnn1-c1ccccc1`, for which the max response is 33.4% (active).
Consider `O=C(NCCCN1CCOCC1)c1cc(-c2ccccc2F)no1`, for which the max response is 28% (active).
As for `COC(=O)COc1ccc2c(c1C)O/C(=C\c1ccco1)C2=O`, the figure is 8.5% (inactive); as for `O=C(NCCCN1CCCCC1)C1CCCN(c2ncnc3c2nc2n3CCCCC2)C1` (centres undefined), -1.32% (inactive).
For `Cc1ccc(C(c2nnnn2CS(=O)(=O)c2ccc(C)cc2)N2CCC(C)CC2)cc1` (centres undefined), the max response was 1.26% (inactive).
Under `COc1ccc(N(Cc2cc3cc(OC)ccc3[nH]c2=O)S(C)(=O)=O)cc1` stands -1.64% (inactive); under `COc1cccc(-c2cccc(NC(=O)C3CCN(C4CCC4)CC3)c2)c1`, -2.09% (inactive).
In the case of `COc1cc(C(=O)NCCOC(=O)c2cccc(N(C)C)c2)cc(OC)c1OC`, the max response was -1.25% (inactive).
`COc1cc(/C=N/Nc2nc3ccccc3s2)ccc1O`: the max response is 72.3% (active).
On to `COc1ccc(/C=N/NC(=O)C2CC2)c(OC)c1OC`, for which the max response is 3.25% (inactive).
As for `COC(=O)c1ccccc1NC(=O)Cc1ccccc1OC`, the figure is -2.67% (inactive); as for `COc1cc(C2C(N3C(=O)c4ccccc4C3=O)C(=O)N2c2ccc(C)c(C)c2)cc(OC)c1OC` (centres undefined), -1.4% (inactive); as for `COc1ccc([N+](=O)[O-])cc1-c1nc2ccccc2nc1-c1ccccc1`, -2.38% (inactive).
Under `CCc1ccc(Oc2nc([N+](=O)[O-])nn2C)cc1` stands -1.09% (inactive); under `CC(C)c1ccc(/C=C/C(=O)NNC(=O)c2cccnc2)cc1`, 10.9% (inactive).
Under `COc1cc(/C=C(\C#N)c2nc3ccccc3[nH]2)ccc1O` stands 43.6% (active).
Turning to `COCCn1c(=NC(=O)c2ccccc2[N+](=O)[O-])sc2cc(S(C)(=O)=O)ccc21`, the max response was 25.9% (active).
Under `Cc1nc2ccc(N3CCN(C)CC3)cc2nc1C` stands 40.7% (active).
As for `CC(C(=O)N=Nc1c(O)n(C)c2ccc(Br)cc12)n1cnc2ccccc2c1=O` (centres undefined), the figure is 1.79% (inactive); as for `O=C(Cc1nn[nH]n1)NCCC1=CCCCC1`, -1.06% (inactive); as for `Cc1ccc(-c2nc(C#N)c(NCCCn3ccnc3)o2)cc1`, 16.7% (active).
As for `S=c1[nH]nc(-c2ccco2)n1/N=C/c1ccc(Br)s1`, the figure is 1.13% (inactive); as for `CCOc1cc(C(=S)N2CCOCC2)ccc1OS(=O)(=O)c1ccc(Br)cc1`, -1.79% (inactive); as for `c1ccc(-c2cc(-c3ccccc3)[nH]n2)cc1`, 36.7% (active).
For the compound `Cc1cc(C)n(S(=O)(=O)c2cccc([N+](=O)[O-])c2)n1`, the max response is 0.92% (inactive).
As for `CC1CC(NC(=O)/C(C#N)=C/c2ccc[nH]2)CC(C)(C)C1` (centres undefined), the figure is 4.89% (inactive); as for `O=C(Nc1nnc(-c2ccc(F)cc2)s1)c1c(F)cccc1Cl`, -1.16% (inactive).
As for `C=CCNc1nc(Nc2ccc(Cl)cc2)nc(OC)n1`, the figure is 35.6% (active); as for `COc1ccc(NC(=O)CSc2nc(SC)ns2)c(OC)c1`, 42.1% (active); as for `Cc1cc(=O)[nH]c2nnnn12`, 4.1% (inactive).
As for `COc1cc2ccccc2cc1C(=O)Nc1ccccc1C`, the figure is 29.7% (active); as for `CCCc1ccc(-c2c(C)sc(NC(=O)c3ccnn3C)c2C#N)cc1`, -3.68% (inactive).
For the compound `Cc1cc(C)cc(C(=O)OCC(=O)NCCNC(=O)COC(=O)c2cc(C)cc(C)c2)c1`, the max response is 19% (inactive).
Take `COc1cccc(C(=O)NNS(=O)(=O)c2ccc(F)cc2)c1`: the max response was 11.3% (inactive).
Under `COc1ccc(S(=O)(=O)Nc2ccccc2C(=O)N2CCCC2)cc1C` stands -0.906% (inactive); under `O=C(Nc1ccc(N2CCN(C(=O)c3ccccc3)CC2)c(Cl)c1)c1ncn[nH]1`, -0.606% (inactive); under `O=C(N/N=C/c1cccc(OCc2ccccc2)c1)c1ccc(Br)o1`, 47.1% (active).
Under `CCC(=O)Nc1cccc(NC(=O)CSc2nnnn2C2CCCC2)c1` stands 3.23% (inactive).
Under `c1ccc(-c2cc3c(NCC4COc5ccccc5O4)ncnc3s2)cc1` (centres undefined) stands 9.76% (inactive); under `O=C(NC1CC1)c1cccc(Br)c1`, -2.43% (inactive).
In the case of `FC(F)(F)c1nc2ccccc2nc1N/N=C/c1ccc(Cl)cc1`, the max response is -0.973% (inactive).
For the compound `COc1cccc(/C=C2\Sc3ccc(C(=O)NCC4CCCO4)cc3N(C)C2=O)c1` (centres undefined), the max response is 6.25% (inactive).
As for `O=C1Nc2ccc([N+](=O)[O-])cc2C1=Nc1cccc(CO)c1`, the max response was -2.88% (inactive).
Turning to `O=C(Cc1ccccn1)c1ccc(O)cc1O`, the max response was -6.13% (inactive).
Regarding `COc1cc(Cl)c(C)cc1NC(=O)CN1CCCCCC1`, the max response was 0.423% (inactive).
As to `COC(CNC(=O)c1ccc2c(c1)ncn2-c1cc(C)cc(C)c1)OC`, the max response was -5.14% (inactive).
As for `COc1ccc(C(=O)CC2C(=O)N(C)C(=O)N(C)C2=O)cc1`, the figure is 4.98% (inactive); as for `CSCCC(NC(=O)COc1ccccc1)C(=O)Nc1ccc(C)cc1` (centres undefined), 4.05% (inactive).
As to `CNC(=S)N1N=C(c2ccccc2)CC1c1ccc(Br)cc1` (centres undefined), the max response was 12.1% (inactive).
Turning to `CCC(C(=O)NCCC(C)C)N(Cc1ccccc1Cl)C(=O)c1snc(C(N)=O)c1N` (centres undefined), the max response was -2.42% (inactive).
As for `CC1(C)N=C(c2ccccn2)C(C)(C)N1O`, the figure is -7.15% (inactive).
In the case of `COc1cc(CN2CCN(Cc3ccc(C)cc3)CC2)c([N+](=O)[O-])cc1OC`, the max response was -2.69% (inactive).
Under `CN1CCN(S(=O)(=O)c2cccc(C(=O)N3CCc4ccccc43)c2)CC1` stands -1.65% (inactive); under `CC(Cc1cccs1)NCc1ccc(Cl)cc1` (centres undefined), 8.85% (inactive).
Under `COc1cccc(Nc2ncccc2C(=O)O)c1` stands 48% (active); under `Cc1cccc(-n2c(O)c(C=NC34CN5CN(CN(C5)C3)C4)c(=O)[nH]c2=O)c1`, 8.1% (inactive).
